These results are taken from PubChem BioAssay (NCATS).

Experiment [1] can be described thus: Viability qHTS for spleen associated tyrosine kinase inhibitor (SYKi) naive MV4-11 cells (AID 1963823). Also: nearly all actives have a fitted effect of over 40% in size. The method, boiled down: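 In this viability screen, compounds acted on SYK inhibitor naive MV4-11 cells for three days (72 hr, 37 C). Remaining viable cells were measured by CellTiter-Glo luminescence following a 10 min room-temperature development.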
Experiment [2] is described as follows: Viability qHTS for spleen associated tyrosine kinase inhibitor (SYKi) drug resistant MV4-11 cells (AID 1963824). Also: nearly all actives have a fitted effect of over 35% in size. The method, boiled down:
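SYK inhibitor-resistant MV4-11 AML cells, 500 per well, added to predispensed compounds and incubated 72 hr at 37 C, 5% CO2. Viability measured by CellTiter-Glo luminescence after 10 min at room temperature.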
For orientation: qHTS replaces the single test concentration by a dilution series.

Experiment [3] can be described thus: Cellular viability qHTS for adrenocortical cancer (ACC) cell line SW-13 (AID 1963989). Also: nearly all actives have a fitted effect of over 65% in size.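 As to activity (max response): cells grown in serum-free medium with ITS supplement; % is scaled to controls: 0 for no effect and ±100 for the full control effect.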 Conditions: SW-13 ACC cells viability, CellTiter-Glo, 48 h; activity (max response): hits give low values. The method in brief: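 Luminescent ATP read-out (CellTiter-Glo, 20 min at room temperature) measured metabolically competent SW-13 cells after 48 h compound treatment. Final concentrations spanned up to 46 uM; bortezomib served as positive control.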

The nature of experiment [4]: Cellular viability qHTS for adrenocortical cancer (ACC) cell line NCI-H295R (AID 1963990). Also: nearly all actives have a fitted effect of over 60% in size. The method in brief:
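IC50 and maximal efficacy derive from four-parameter logistic modelling of titration curves, with reads scaled between DMSO-only wells (0%) and doxorubicin hydrochloride (100% inhibition). Compounds spanned up to 46 uM over 48 h.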

Where “and” joins values, the source holds several entries; their conditions need not be identical. Identical values can stand only once. Results filed as inconclusive are left out. Values without a mark were called inactive. Calls of active or inactive are those of the source. Calls follow the shape of the dose curve; as a rule, active = well fitted curve in the direction sought with a large enough effect; inconclusive = small, poorly fitted or top-dose-only effect, or another doubt; inactive = no such curve, though single readings can be large; an effect the other way counts as inactive or inconclusive.
Potency is read from the fitted curve at half-maximal effect.

Turning to `Nc1c2c(nc3c1CCC3)CCCC2`, the Potency entry in experiment [1], in experiment [2] and in experiment [4] was “inactive” each time. Moreover, the activity (max response) in experiment [3] was -9.88%.

As to `CC(C)(O)c1coc(S(=O)(=O)NC(=O)Nc2c3c(cc4c2CCC4)CCC3)c1`, the Potency entry in experiment [1], in experiment [2] and in experiment [4] was “inactive” throughout. The activity (max response) in experiment [3] is 5.8%.

Regarding `C=CC(=O)Nc1cccc(Nc2nc(Nc3ccc(Oc4ccnc(C(=O)NC)c4)cc3)ncc2F)c1`, the Potency is 4.61 µM (active) and 2.63 µM (active) in experiment [1]; 5.8 µM (active) and 4.17 µM (active) in experiment [2]; 17.8 µM (active) in experiment [3]; 17.8 µM (active) in experiment [4].

With `CC[C@@]1(O)C(=O)OCc2c1cc1n(c2=O)Cc2c-1nc1ccccc1c2/C=N/OC(C)(C)C`, the Potency in experiment [1] is 0.0084 µM (active); in experiment [2] it was 0.006 µM (active); in experiment [3], 0.013 µM (active). The Potency result in experiment [4] is “inactive”.

In the case of `Nc1ccc(S(=O)(=O)Nc2cnc3ccccc3n2)cc1`, the Potency entry in experiment [1], in experiment [2] and in experiment [4] was “inactive” throughout. Also, the activity (max response) in experiment [3] was 8.58%.

Regarding `COc1cc(OC)c2c(=O)[nH]c(-c3cc(C)c(OCCO)c(C)c3)nc2c1`, the Potency is 14.6 µM (active) in experiment [1]; 13 µM (active) and 9.34 µM (active) in experiment [2]. The activity (max response) in experiment [3] is -6.15%. In experiment [4], the Potency entry is “inactive”.

Turning to `CC(=O)NCCCCCC(=O)O`, the Potency entry in experiment [1], in experiment [2] and in experiment [4] was “inactive” each time. For the same compound, in experiment [3], the activity (max response) is -2.94%.

As for `Brc1c(NC2=NCCN2)ccc2nccnc12`, the Potency result in experiment [1], in experiment [2] and in experiment [4] was “inactive” throughout. Besides, in experiment [3], the activity (max response) is -5.06%.

`CCC(C(=O)OCCOCCN(CC)CC)c1ccccc1` (stereo unspecified): the Potency entry in experiment [1], in experiment [2] and in experiment [4] was “inactive” each time. Moreover, the activity (max response) in experiment [3] was -6.83%.

For `C[C@@H](C(=O)Nc1ccc(Cl)cc1)C1CCC(c2ccnc3ccc(F)cc23)CC1` (stereo partly specified), the Potency in experiment [1] is 18.6 µM (active); in experiment [2] it was 14.8 µM (active); in experiment [3] it was 25.1 µM (active); in experiment [4], 25.1 µM (active).

Take `CN=C(NC#N)NCCSCc1csc(N=C(N)N)n1`: the Potency result in experiment [1], in experiment [2] and in experiment [4] was “inactive” throughout. For the same compound, the activity (max response) in experiment [3] is 7.67%.

Turning to `CC1=NN(c2ccc(C(=O)O)cc2)C(=O)/C1=C/c1ccc(-c2cc(C)c(C)cc2[N+](=O)[O-])o1`, the Potency is 16.6 µM (active) in experiment [1] and 18.6 µM (active) in experiment [2]. The activity (max response) in experiment [3] is 11.6%. For the same compound, the Potency result in experiment [4] was “inactive”.

On to `Cc1cc(C(C#N)c2ccc(Cl)cc2)c(Cl)cc1NC(=O)c1cc(I)cc(I)c1O` (stereo unspecified), for which the Potency was 18.8 µM (active) in experiment [1]; 18.8 µM (active) and 23.1 µM (active) in experiment [2]; 4.11 µM (active) in experiment [3]; 3.66 µM (active) in experiment [4].

Turning to `COc1cccc2c1C(=O)c1c(O)c3c(c(O)c1C2=O)C[C@@](O)(C(=O)CO)C[C@@H]3O[C@H]1C[C@H](N)[C@H](O[C@@H]2CCCCO2)[C@H](C)O1`, the Potency was 0.75 µM (active) in experiment [1], 3.35 µM (active) in experiment [2], 0.731 µM (active) in experiment [3] and 3.66 µM (active) in experiment [4].

As to `Nc1ccc([N+](=O)[O-])c(C(F)(F)F)c1`, the Potency entry in experiment [1], in experiment [2] and in experiment [4] was “inactive” each time. In addition, the activity (max response) in experiment [3] is 0.003%.

Turning to `NC[C@@](O)(c1ccc(Cl)cc1)c1ccc(-c2cn[nH]c2)cc1`, the Potency is 2.06 µM (active) and 3.32 µM (active) in experiment [1]; 3.26 µM (active) and 6.61 µM (active) in experiment [2]; 12.6 µM (active) in experiment [3]; 10 µM (active) in experiment [4].

`C=C1C(=O)O[C@H]2C[C@H](C)C(/C=C/C(C)=O)=CC[C@H]12`: the Potency was 1.18 µM (active) in experiment [1], 0.934 µM (active) in experiment [2], 15.8 µM (active) in experiment [3] and 7.94 µM (active) in experiment [4].

On to `O=c1oc2c(C3OCCCO3)c(O)ccc2c2c1CNCC2`, for which the Potency in experiment [1] is 13.2 µM (active); in experiment [2] it was 11.8 µM (active). Also, the activity (max response) in experiment [3] was 5.04%. Moreover, in experiment [4], the Potency entry is “inactive”.

On to `CC(=O)Nc1ccc(OCCOCCOc2ccc(NC(C)=O)cc2)cc1`, for which the Potency result in experiment [1], in experiment [2] and in experiment [4] was “inactive” each time. The activity (max response) in experiment [3] is -7.42%.

On to `Cc1c(O)cccc1C(=O)N[C@@H](CSc1ccccc1)[C@H](O)CN1C[C@H]2CCCC[C@H]2C[C@H]1C(=O)NC(C)(C)C`, for which the Potency in experiment [1] is 23.7 µM (active); in experiment [2], 13.3 µM (active); in experiment [3], 20.6 µM (active); in experiment [4], 6.51 µM (active).

On to `C/C=C/C/C=C/CCC(=O)[C@H]1O[C@H]1C(N)=O`, for which the Potency in experiment [1] is 8.33 µM (active); in experiment [2], 6.61 µM (active); in experiment [3] it was 25.1 µM (active); in experiment [4], 20 µM (active).

Take `CN(C)CCOc1ccccc1Cc1ccccc1`: the Potency result in experiment [1], in experiment [2] and in experiment [4] was “inactive” throughout. Besides, the activity (max response) in experiment [3] was 9.36%.

Regarding `O=C1NC(=O)[C@@H](c2c[nH]c3ccccc23)[C@H]1c1cn2c3c(cccc13)CCC2`, the Potency in experiment [1] was 0.833 µM (active); in experiment [2], 0.742 µM (active); in experiment [3], 0.398 µM (active); in experiment [4], 0.355 µM (active).

`C[C@@H](Oc1cc(C(=O)Nc2ccc(C(=O)N3CCN(C)CC3)cc2)nnc1N)c1c(Cl)ccc(F)c1Cl`: the Potency in experiment [1] was 1.66 µM (active); in experiment [2], 2.63 µM (active); in experiment [3], 17.8 µM (active); in experiment [4], 2.82 µM (active).
